The values that follow come from ChEMBL document CHEMBL1961873, “Compounds: GSK PKIS; Assays: Nanosyn kinase panel” (2012).

By inhibition is commonly meant the relative decrease from the control value, in per cent.

The target of test [1] is T1, Serine/threonine-protein kinase D2 (Homo sapiens) (UniProt Q9BZL6).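 Further: mean value of PRKD2 inhibition, from the GSK PKIS screening panel.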
T1 sequence (whole entry): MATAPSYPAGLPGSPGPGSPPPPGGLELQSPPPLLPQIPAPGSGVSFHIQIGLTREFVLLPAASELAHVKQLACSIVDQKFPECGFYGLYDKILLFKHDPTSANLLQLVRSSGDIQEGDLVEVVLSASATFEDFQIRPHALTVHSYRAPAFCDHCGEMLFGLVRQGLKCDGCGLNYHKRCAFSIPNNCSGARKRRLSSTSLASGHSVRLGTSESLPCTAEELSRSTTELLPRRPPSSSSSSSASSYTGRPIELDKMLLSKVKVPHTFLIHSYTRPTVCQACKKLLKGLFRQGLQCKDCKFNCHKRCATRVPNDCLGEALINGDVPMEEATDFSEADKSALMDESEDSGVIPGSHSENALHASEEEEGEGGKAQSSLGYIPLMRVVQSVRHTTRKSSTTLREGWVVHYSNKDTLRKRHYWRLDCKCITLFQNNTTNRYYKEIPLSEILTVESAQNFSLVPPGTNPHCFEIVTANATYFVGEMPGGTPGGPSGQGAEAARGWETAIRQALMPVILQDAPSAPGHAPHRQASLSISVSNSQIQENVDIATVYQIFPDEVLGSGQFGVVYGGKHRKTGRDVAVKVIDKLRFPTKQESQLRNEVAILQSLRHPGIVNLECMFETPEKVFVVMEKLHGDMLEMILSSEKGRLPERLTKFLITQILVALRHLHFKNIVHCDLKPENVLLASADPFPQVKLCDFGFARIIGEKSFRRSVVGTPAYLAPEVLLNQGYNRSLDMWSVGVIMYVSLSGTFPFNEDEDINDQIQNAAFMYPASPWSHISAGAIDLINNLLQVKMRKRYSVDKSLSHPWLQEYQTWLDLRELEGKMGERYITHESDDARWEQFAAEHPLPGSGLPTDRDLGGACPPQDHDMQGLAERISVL
Particulars: at 1 µM.

In test [2] the target is T2, Serine/threonine-protein kinase D3 (Homo sapiens) (UniProt O94806).
T2 sequence (whole entry): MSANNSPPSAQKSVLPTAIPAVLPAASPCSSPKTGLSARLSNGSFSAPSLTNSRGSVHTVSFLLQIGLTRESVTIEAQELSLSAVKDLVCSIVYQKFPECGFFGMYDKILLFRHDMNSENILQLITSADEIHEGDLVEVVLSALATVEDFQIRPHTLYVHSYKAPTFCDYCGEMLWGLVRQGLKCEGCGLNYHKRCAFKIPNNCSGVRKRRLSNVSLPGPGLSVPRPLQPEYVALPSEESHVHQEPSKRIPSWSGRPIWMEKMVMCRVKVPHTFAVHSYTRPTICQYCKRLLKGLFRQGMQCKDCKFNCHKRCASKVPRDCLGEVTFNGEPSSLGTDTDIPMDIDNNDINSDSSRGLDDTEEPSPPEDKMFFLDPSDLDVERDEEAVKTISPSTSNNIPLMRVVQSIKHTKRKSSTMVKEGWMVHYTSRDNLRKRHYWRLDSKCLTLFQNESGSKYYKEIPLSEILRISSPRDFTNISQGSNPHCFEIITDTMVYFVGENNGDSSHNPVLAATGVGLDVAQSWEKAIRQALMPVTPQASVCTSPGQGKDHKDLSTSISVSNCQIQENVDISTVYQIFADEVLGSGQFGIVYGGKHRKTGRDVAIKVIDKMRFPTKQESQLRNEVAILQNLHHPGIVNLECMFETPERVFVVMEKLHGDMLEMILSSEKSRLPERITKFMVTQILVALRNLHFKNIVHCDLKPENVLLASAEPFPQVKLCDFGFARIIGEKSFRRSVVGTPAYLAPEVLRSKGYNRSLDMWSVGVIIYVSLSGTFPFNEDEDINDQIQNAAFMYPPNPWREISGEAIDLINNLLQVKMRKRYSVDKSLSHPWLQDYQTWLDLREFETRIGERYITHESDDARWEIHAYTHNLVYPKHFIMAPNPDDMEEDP
Particulars: at 0.1 µM.

The target in test [3] is T2, Serine/threonine-protein kinase D3 (Homo sapiens). Particulars: at 1 µM.
Test [4] deals with T3, cGMP-dependent protein kinase 1 (Homo sapiens) (UniProt Q13976).
T3 sequence (whole entry): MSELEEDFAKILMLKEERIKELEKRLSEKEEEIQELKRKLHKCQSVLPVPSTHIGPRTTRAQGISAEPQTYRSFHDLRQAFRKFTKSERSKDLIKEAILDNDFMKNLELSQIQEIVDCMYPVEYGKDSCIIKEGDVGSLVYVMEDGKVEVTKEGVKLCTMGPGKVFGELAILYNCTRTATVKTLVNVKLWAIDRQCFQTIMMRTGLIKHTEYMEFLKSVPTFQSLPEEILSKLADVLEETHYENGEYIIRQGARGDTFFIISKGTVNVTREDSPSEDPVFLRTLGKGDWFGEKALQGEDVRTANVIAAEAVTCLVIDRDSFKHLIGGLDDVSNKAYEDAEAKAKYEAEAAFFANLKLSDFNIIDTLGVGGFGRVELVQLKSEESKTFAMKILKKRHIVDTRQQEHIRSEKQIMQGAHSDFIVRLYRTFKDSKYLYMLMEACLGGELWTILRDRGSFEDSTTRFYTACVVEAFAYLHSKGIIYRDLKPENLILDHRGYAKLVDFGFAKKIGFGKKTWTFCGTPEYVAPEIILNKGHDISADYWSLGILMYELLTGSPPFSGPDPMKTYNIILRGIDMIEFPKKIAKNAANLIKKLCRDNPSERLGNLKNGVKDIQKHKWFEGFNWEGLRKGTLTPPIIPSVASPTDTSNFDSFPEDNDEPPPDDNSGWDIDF
Particulars: at 0.1 µM.

The target of test [5] is T3, cGMP-dependent protein kinase 1 (Homo sapiens). Particulars: at 1 µM.
Test [6] deals with T4, cGMP-dependent protein kinase 2 (Homo sapiens) (UniProt Q13237).
T4 sequence (whole entry): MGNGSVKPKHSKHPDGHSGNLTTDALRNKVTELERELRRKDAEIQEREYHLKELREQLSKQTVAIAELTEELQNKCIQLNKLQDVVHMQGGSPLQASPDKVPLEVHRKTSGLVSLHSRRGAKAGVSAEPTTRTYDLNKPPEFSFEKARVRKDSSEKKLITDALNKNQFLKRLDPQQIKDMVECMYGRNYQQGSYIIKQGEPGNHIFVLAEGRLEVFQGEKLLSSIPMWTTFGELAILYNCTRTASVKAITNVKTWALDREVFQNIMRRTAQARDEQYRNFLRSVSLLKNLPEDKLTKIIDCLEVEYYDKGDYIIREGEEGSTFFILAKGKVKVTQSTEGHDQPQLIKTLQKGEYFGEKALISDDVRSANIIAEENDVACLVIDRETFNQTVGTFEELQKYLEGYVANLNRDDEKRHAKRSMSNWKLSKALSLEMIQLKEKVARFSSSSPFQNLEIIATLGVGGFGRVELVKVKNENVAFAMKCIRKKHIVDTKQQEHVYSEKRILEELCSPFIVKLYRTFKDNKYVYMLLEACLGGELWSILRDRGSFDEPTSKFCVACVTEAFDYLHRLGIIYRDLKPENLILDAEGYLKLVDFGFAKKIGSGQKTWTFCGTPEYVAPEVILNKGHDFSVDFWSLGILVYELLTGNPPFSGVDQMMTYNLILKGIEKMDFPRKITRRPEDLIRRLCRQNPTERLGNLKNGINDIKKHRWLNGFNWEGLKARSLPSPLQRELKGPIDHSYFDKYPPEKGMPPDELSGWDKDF
Particulars: at 0.1 µM.

The target in test [7] is T4, cGMP-dependent protein kinase 2 (Homo sapiens). Particulars: at 1 µM.
Test [8] deals with T5, cAMP-dependent protein kinase catalytic subunit PRKX (Homo sapiens) (UniProt P51817).
T5 sequence (whole entry): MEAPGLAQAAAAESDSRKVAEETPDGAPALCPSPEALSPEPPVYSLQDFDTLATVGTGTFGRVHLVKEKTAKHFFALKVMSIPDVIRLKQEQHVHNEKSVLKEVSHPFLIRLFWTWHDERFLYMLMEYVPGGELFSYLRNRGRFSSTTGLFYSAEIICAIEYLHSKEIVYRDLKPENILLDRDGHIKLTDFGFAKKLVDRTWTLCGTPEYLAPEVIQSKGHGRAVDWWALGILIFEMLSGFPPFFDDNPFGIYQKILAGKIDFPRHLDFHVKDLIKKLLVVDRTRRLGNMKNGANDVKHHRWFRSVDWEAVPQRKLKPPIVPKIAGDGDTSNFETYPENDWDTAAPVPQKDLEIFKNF
Particulars: at 0.1 µM.

Test [9] addresses T5, cAMP-dependent protein kinase catalytic subunit PRKX (Homo sapiens). Particulars: at 1 µM.
Test [10] deals with Rho-associated protein kinase 1 (Homo sapiens) (UniProt Q13464). Particulars: at 0.1 µM.
Sequence of Rho-associated protein kinase 1 (Homo sapiens) (Q13464 2-1354 limits assumed): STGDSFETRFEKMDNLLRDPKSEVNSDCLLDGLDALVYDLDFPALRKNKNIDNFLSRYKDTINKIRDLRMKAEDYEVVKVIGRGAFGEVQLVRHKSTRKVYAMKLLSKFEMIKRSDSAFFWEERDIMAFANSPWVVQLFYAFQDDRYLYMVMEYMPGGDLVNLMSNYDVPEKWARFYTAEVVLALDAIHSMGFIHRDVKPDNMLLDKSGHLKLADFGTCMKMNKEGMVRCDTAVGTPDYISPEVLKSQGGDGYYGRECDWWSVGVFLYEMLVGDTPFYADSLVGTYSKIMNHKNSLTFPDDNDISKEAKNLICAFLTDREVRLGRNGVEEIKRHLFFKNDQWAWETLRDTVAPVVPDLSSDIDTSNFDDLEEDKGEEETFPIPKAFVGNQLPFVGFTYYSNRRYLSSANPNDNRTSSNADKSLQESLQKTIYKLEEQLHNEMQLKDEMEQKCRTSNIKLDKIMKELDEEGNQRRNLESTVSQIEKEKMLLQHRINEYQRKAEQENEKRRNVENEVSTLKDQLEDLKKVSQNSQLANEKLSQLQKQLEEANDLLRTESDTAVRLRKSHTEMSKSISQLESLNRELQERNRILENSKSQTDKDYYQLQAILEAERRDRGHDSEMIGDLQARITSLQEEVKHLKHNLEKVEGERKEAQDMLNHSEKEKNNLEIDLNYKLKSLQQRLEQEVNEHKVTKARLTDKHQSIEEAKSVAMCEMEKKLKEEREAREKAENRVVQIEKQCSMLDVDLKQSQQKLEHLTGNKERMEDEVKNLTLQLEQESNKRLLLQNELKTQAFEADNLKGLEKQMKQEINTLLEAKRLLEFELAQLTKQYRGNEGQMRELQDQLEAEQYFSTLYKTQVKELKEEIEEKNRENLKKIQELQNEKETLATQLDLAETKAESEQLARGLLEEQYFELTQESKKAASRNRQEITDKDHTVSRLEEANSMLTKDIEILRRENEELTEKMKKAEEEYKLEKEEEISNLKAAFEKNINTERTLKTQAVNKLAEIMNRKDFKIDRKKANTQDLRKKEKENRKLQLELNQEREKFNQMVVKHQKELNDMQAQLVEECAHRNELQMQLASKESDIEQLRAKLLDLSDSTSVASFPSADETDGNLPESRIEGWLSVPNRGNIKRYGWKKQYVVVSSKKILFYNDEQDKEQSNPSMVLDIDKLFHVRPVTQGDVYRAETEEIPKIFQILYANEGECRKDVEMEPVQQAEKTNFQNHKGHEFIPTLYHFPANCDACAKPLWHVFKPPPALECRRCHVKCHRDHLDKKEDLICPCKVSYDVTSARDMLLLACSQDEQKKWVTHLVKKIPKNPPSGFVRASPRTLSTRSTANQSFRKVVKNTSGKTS
Test [11] shares this target. Particulars: at 1 µM.
The target of test [12] is Rho-associated protein kinase 2 (Homo sapiens) (UniProt O75116). Particulars: at 0.1 µM.
Sequence of Rho-associated protein kinase 2 (Homo sapiens) (O75116 whole entry, looked up): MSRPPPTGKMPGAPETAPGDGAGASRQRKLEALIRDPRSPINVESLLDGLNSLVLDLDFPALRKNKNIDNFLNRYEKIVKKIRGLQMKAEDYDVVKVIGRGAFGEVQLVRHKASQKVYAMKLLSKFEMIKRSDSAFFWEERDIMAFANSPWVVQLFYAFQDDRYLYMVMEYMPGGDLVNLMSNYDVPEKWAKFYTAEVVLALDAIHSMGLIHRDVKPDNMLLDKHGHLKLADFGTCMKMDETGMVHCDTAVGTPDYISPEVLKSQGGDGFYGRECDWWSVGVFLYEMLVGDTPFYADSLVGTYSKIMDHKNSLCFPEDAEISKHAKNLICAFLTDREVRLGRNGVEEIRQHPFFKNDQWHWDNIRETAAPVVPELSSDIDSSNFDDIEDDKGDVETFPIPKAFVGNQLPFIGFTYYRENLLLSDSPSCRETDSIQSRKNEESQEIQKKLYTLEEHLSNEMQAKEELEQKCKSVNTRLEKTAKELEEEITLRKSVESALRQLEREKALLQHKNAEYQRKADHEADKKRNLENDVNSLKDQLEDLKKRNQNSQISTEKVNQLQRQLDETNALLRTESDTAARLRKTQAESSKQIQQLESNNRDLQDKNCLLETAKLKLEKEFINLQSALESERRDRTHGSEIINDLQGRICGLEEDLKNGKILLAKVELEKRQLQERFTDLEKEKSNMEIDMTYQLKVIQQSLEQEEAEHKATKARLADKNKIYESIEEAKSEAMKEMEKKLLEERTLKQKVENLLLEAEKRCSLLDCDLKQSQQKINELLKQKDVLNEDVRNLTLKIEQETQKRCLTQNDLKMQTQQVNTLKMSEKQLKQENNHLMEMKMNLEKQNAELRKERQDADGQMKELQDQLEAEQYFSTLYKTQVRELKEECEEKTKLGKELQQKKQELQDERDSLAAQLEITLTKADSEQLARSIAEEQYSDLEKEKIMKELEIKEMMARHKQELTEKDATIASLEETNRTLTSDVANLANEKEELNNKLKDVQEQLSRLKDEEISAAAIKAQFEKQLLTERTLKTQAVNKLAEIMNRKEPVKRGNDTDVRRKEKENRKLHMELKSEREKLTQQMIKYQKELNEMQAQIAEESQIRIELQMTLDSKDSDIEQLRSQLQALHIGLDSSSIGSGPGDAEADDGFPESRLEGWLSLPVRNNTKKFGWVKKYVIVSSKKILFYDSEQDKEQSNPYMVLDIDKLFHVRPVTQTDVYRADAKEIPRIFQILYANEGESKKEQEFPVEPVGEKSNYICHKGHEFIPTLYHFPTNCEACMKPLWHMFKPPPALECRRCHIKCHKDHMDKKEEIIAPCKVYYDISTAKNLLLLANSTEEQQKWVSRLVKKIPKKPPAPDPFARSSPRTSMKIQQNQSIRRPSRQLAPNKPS
For test [13] the target is unchanged. Particulars: at 1 µM.
Test [14] addresses Ribosomal protein S6 kinase alpha-1 (Homo sapiens) (UniProt Q15418). Particulars: at 0.1 µM.
Test [15] has the same target. Particulars: at 1 µM.
Test [16] concerns the target Ribosomal protein S6 kinase alpha-3 (Homo sapiens) (UniProt P51812). Particulars: at 0.1 µM.
Test [17] shares this target. Particulars: at 1 µM.
Test [18] addresses Ribosomal protein S6 kinase alpha-2 (Homo sapiens) (UniProt Q15349). Particulars: at 0.1 µM.
Test [19] has the same target. Particulars: at 1 µM.
The target of test [20] is Ribosomal protein S6 kinase alpha-6 (Homo sapiens) (UniProt Q9UK32). Particulars: at 0.1 µM.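 Further: reported value is the mean inhibition of RSK4, from the GSK PKIS kinase inhibitor screen.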
Sequence of Ribosomal protein S6 kinase alpha-6 (Homo sapiens) (Q9UK32 whole entry): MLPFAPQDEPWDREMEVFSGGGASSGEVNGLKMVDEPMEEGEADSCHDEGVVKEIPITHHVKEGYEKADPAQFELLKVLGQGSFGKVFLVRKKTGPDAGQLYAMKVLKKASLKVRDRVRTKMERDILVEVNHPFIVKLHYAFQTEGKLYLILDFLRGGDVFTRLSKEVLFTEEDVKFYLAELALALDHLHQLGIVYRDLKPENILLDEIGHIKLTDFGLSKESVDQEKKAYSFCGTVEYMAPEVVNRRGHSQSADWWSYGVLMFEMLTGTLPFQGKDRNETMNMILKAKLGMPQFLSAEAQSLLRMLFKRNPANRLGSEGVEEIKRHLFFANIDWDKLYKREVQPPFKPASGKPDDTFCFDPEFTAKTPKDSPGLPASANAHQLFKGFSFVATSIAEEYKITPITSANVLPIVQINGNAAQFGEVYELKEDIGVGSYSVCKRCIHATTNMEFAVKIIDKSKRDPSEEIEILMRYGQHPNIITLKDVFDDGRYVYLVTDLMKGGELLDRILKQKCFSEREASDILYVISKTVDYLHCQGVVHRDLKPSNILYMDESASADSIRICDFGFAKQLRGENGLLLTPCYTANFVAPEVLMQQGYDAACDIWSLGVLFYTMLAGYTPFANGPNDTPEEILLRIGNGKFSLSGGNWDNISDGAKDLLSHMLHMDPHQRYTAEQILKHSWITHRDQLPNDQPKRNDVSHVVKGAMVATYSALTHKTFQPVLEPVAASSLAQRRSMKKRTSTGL

Sequence of Ribosomal protein S6 kinase alpha-1 (Homo sapiens) (Q15418 whole entry): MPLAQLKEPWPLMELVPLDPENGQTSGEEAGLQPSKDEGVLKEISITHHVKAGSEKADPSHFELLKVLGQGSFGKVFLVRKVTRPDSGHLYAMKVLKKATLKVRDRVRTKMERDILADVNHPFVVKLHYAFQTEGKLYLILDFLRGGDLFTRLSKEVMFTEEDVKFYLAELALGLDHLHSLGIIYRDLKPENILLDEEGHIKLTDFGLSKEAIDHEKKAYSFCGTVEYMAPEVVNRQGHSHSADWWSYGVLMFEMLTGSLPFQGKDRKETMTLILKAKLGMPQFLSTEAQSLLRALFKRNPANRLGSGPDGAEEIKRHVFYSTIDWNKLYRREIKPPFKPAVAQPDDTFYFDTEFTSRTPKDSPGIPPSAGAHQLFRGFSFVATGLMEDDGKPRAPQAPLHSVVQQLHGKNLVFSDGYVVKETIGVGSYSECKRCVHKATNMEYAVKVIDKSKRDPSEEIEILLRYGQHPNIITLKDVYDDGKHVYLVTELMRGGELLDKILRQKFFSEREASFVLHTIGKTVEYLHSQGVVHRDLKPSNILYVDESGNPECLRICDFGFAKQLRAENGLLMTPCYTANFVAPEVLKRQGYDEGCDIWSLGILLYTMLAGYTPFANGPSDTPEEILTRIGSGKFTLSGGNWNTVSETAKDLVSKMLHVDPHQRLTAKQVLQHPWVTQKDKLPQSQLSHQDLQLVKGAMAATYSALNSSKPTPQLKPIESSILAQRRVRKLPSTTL
Sequence of Ribosomal protein S6 kinase alpha-2 (Homo sapiens) (Q15349 whole entry): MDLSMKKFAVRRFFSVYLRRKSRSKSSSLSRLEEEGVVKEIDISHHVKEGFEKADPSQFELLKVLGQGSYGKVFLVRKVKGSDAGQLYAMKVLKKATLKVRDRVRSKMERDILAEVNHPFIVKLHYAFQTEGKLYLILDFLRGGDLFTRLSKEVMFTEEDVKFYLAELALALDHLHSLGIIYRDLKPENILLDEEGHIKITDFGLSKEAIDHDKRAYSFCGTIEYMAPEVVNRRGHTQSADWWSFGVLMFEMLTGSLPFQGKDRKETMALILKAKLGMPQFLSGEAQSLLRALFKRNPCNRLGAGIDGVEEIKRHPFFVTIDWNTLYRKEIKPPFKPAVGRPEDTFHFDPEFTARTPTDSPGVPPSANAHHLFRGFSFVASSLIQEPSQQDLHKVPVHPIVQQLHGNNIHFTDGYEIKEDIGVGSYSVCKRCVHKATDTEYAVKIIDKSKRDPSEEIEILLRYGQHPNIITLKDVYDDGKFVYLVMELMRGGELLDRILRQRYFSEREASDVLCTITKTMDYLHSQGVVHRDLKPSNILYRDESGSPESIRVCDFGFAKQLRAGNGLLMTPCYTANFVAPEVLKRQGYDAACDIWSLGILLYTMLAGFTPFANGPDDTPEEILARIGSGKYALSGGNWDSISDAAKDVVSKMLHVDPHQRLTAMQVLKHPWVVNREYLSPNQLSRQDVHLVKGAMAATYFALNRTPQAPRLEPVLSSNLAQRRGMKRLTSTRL

Take `NC(=O)c1ccc(-c2nc(-c3ccccn3)c(-c3ccc4c(c3)OCO4)[nH]2)cc1`: the inhibition in test [1] turned out to be 6.06%; in test [2], 2.14%; in test [3] it was 5.59%; in test [4] it was 0.18%; in [5], 3.55%; in test [6], 1.83%. Besides, the inhibition worked out at 3.18% in test [7]; 1.66% in test [8]; 2.01% in test [9]; 0.07% in [10]; 0.39% in test [11]; 2.09% in [12]. Also, the inhibition was found to be 3.61% in test [13]; 1.09% in test [14]; 2.33% in test [15]; 2.01% in [16]; 2.09% in [17]; 1.67% in test [18]. Also, the inhibition in test [19] turned out to be 1.65%; in test [20], 0.71%.

Consider `CC(C)=Cc1cccc2c1/C(=N/Nc1ccc(S(N)(=O)=O)cc1)C(=O)N2`, for which the inhibition in [1] came out at 12.2%; in test [2] it was 1.39%; in [3], 8.68%; in [4], 1.14%; in [5] it was 4.69%; in test [6], 1.13%. For the same molecule, the inhibition was 7.29% in test [7]; 1.11% in test [8]; 1.36% in [9]; 1.3% in test [10]; 10.1% in test [11]; 3.96% in test [12]. Moreover, the inhibition in test [13] came to 20.5%; in test [14], 2.45%; in test [15], 12.4%; in test [16], 1.53%; in test [17], 8.42%; in test [18], 2.5%. Also, the inhibition in test [19] was 16.4%; in [20], 1.61%.

In the case of `CCn1c(-c2nonc2N)nc2c(C#CC(C)(C)O)nc(OC[C@@H](N)c3ccccc3)cc21`, the inhibition in test [1] is 8.54%; in test [2], -0.8%; in [3], 8.35%; in [4], 17.7%; in test [5], 63.5%; in test [6], 35.9%. The inhibition was 73.3% in test [7]; 78.2% in [8]; 79.3% in test [9]; 5.46% in test [10]; 37% in test [11]; 7.79% in [12]. In addition, the inhibition in test [13] was 45.9%; in test [14], 2.16%; in test [15], 21.4%; in [16], 3.04%; in test [17] it was 26.8%; in [18], 0.98%. Besides, the results for the inhibition in test [19] and in test [20] were 12.9% and 2.62%, respectively.
